Screens from PubChem BioAssay.
APOBEC3A inh – APOBEC3A ssDNA deaminase inhibitors, primary screen, selectivity assay for APOBEC3G inhibitor project, biochemical, FAM/TAMRA oligo cleavage fluorescence. 0.41% of 330,000 active. inhibition, % at 20 µM. recombinant A3A, FAM/TAMRA ssDNA deamination fluorescence. DNA dC->dU-editing enzyme APOBEC-3A (Homo sapiens), P31941;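 active means at least 40% inhibition at 20 µM here, with at most 30% in a related deaminase screen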
A3G deaminase – APOBEC3G DNA deaminase inhibitors, primary screen, biochemical, fluorescence, single-stranded DNA substrate, uHTS; DNA dC->dU-editing enzyme APOBEC-3G (Homo sapiens), Q9HC16; recombinant A3G, ssDNA deamination FAM/TAMRA fluorescence; inhibition, % at 20 µM; 0.28% of 330,000 active; AID 493012, 2011;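 active means inhibition of at least 40% at 20 µM, with no more than 30% in the related APOBEC3A deaminase screen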
Target sequence (Q9HC16 whole entry, looked up): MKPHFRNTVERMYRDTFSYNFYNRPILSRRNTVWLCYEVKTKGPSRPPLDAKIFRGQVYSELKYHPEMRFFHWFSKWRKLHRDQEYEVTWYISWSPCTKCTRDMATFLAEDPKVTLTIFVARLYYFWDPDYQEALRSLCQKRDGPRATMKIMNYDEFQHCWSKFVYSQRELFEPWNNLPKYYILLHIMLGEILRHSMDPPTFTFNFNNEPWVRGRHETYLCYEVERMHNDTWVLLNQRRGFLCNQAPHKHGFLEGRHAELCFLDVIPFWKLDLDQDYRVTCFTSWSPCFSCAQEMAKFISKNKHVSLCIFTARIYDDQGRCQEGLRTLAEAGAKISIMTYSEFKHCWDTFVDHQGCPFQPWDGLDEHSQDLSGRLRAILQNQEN
PfG6PD inh – PfG6PD enzyme inhibitors, primary screen, biochemical, fluorescence intensity, uHTS; glucose-6-phosphate dehydrogenase-6-phosphogluconolactonase (Plasmodium falciparum 3D7); PfGluPho enzyme, NADPH resazurin-diaphorase fluorescence; inhibition, % at 20 µM; 0.78% of 350,000 active;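 active means inhibition reaching at least a set limit at 20 µM in the primary screen, cut at about 59% in these data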
NadD inh – inhibitors of S. aureus NadD, primary screen, biochemical, colorimetric, uHTS; inhibition, % at 20 µM; purified NadD enzyme, colorimetric absorbance read-out; 0.78% of 360,000 active; AID 602399, 2012; Nicotinate-nucleotide adenylyltransferase NadD (Staphylococcus aureus N315); in the data active means inhibition above about 26%
TAG inh – inhibitors of triacylglycerol accumulation, primary screen, cell-based, uHTS, fluorescence, H9c2 | H9c2 cells, Nile Red lipid (TAG) fluorescence; cells loaded with 200 µM oleic acid | inhibition, % at 12.5 µM | 0.66% of 230,000 active;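 active means pattern-corrected inhibition of lipid staining of at least 50% with the nuclear-stain viability signal not falling by more than 50%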
Cardio protect – cardioprotection against H2O2-induced cell death, primary screen, uHTS, H9c2 cells, ATPLite luminescence; H9c2 cardiomyocytes, H2O2 injury protection, 2 h; protection from H2O2 cell death, % at 20 µM; 0.63% of 360,000 active; AID 588492, 2011;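 active means compounds giving at least 50% protection of heart cells from peroxide-induced death in the single-dose screen, raw or plate-pattern-corrected value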
APOBEC3A confirm – APOBEC3A deaminase inhibitors, retest, confirmation, selectivity assay for APOBEC3G inhibitor project, biochemical, single concentration, fluorescence readout. 63% of 1,400 active. inhibition, % at 20 µM. recombinant A3A, ssDNA deaminase UDG fluorescence assay. shares compounds with APOBEC3A inh;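 active means inhibition reaching a set limit, 80% of the first screen's cutoff, at 20 µM in any replicate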
UDG A3A counter – E. coli UDG inhibitors, confirmation, counter-screen for APOBEC3A inhibitor project, biochemical, single concentration, fluorescence, FAM/TAMRA oligo; UDG counterscreen, FAM/TAMRA uracil oligo fluorescence; 1,000 tested, under 10 active; shares compounds with APOBEC3A inh; AID 504714, 2011; inhibition, % at 20 µM; call rule not given here
Large screens that a line does not name were inactive (follow-up assays come after a bar, where shown); ! = not confirmed by another sample. Most compounds without a hit are left out; they make up all but 2.9% or so of the library.

COc1ccc(-c2csc(N(CCCN(C)C)C(=O)c3ccccc3F)n2)cc1	APOBEC3A inh 48 (no result: TAG inh) | APOBEC3A confirm inactive | UDG A3A counter inactive
O=C(N/N=C/c1cccc(OCc2ccccc2)c1)c1cccs1	none
CCOC(=O)c1c(NC(=O)Cn2ccsc2=N)sc(C)c1C	APOBEC3A inh 56.8 | APOBEC3A confirm inactive
CCc1nc2ccc(C(=O)NCCc3c[nH]c4ccccc34)cn2c1N(C=O)CCC(C)C	none (no result: APOBEC3A inh, A3G deaminase, PfG6PD inh)
O=C(O)c1ccc(COc2ccc(/C=N/NC(=O)c3cccs3)cc2)cc1	APOBEC3A inh 51 (no result: TAG inh) | APOBEC3A confirm inactive
O=c1cc(-c2ccc(O)c(O)c2)oc2c1ccc1ccccc12	none
CCOC(=O)CN(C)C(=O)C1CCCN1C(=O)OC(C)(C)C (stereo not drawn)	none
CC[N+]1(CC)CC2CCC(C)(C1)C2(C)C (stereo not drawn)	APOBEC3A inh 58 | APOBEC3A confirm 79 | UDG A3A counter inactive
Cc1n[nH]c(C)c1S(=O)(=O)N1CCC(C(=O)N2CCn3c2nc2ccccc23)CC1	APOBEC3A inh 98.4 (no result: TAG inh) | APOBEC3A confirm inactive | UDG A3A counter inactive
CCOC(=O)c1ccc(N=c2scc(C)n2CC)cc1	none (no result: TAG inh)
Cc1ccc(/C=N/Nc2nc(N3CCOCC3)nc(N3CCOCC3)n2)o1	APOBEC3A inh 52.6 | APOBEC3A confirm 32.8 | UDG A3A counter inactive
CC1=CC(C)C(CN(CCC[N+](C)(C)C)C(=O)Nc2ccccc2)C(C)C1 (stereo not drawn)	APOBEC3A inh 58 | APOBEC3A confirm 28 | UDG A3A counter inactive
COc1cc(C(CC(=O)Nc2cccc(C)n2)N2Cc3ccccc3C2=O)cc(OC)c1OC (stereo not drawn)	none (no result: TAG inh)
Cc1cccn2c(=O)c3cc(C#N)c(=NC(=O)c4ccncc4)n(CCCOC(C)C)c3nc12	none
CCc1ccc(NC(=O)CSc2nc3ccsc3c(=O)n2CCC(=O)O)cc1	none (no result: TAG inh)
Nn1c(SCC(=O)Nc2ccc3c(c2)OCCO3)nnc(CCC(=O)O)c1=O	APOBEC3A inh 74 (no result: TAG inh) | APOBEC3A confirm 60 | UDG A3A counter inactive
Cc1nc(Nc2nc(CSc3nc4ccccc4[nH]3)cc(=O)[nH]2)nc2ccccc12	none (no result: TAG inh)
COc1ccc(CCNC(=O)C(C)Sc2ccc(C)cc2)cc1OC (stereo not drawn)	APOBEC3A inh 86.3 (no result: TAG inh) | APOBEC3A confirm inactive | UDG A3A counter inactive
CC(C)C(NC(=O)c1ccc2c(c1)OCO2)C(=O)N/N=C\c1ccco1 (stereo not drawn)	APOBEC3A inh 47.6 (no result: TAG inh) | APOBEC3A confirm 52.2 | UDG A3A counter inactive
CC(CNC(=O)c1ccccc1[N+](=O)[O-])NC(=O)c1ccccc1[N+](=O)[O-] (stereo not drawn)	none
CC(C)(C)NC(=O)CSc1nc2ccc(NC(=O)CSc3nnc(N)s3)cc2s1	APOBEC3A inh 48 (no result: TAG inh) | APOBEC3A confirm 69 | UDG A3A counter inactive
Cc1cccc(-c2nc3ccccc3c(=O)n2NC(=O)c2ccc([N+](=O)[O-])c(C)c2)c1	APOBEC3A inh 49 (no result: TAG inh) | APOBEC3A confirm inactive | UDG A3A counter inactive
CC(C)(C)n1nnnc1C(c1ccccc1)N1CCN(c2ncc(C(F)(F)F)cc2Cl)CC1 (stereo not drawn)	none (no result: APOBEC3A inh, A3G deaminase, PfG6PD inh, TAG inh, Cardio protect)
c1ccc2[nH]c(-c3ccnc4ccccc34)nc2c1	APOBEC3A inh 98.3! (no result: TAG inh) | APOBEC3A confirm inactive
CC1CCC(C(C)C)C(OCC(O)C[N+]2(C)CCCCC2)C1 (stereo not drawn)	APOBEC3A inh 78.1 | APOBEC3A confirm 73.9 | UDG A3A counter inactive
CCOc1ccc(/C=c2\sc3nc(-c4ccco4)nn3c2=O)cc1OCC	APOBEC3A inh 73.8 | APOBEC3A confirm 30.6 | UDG A3A counter inactive
